PTPN22 act = increases human PTPN22 phosphatase activity. Q9Y2R2. recombinant LYP, DiFMUP fluorescence; 0 = plate median, 100 = signal doubled. activation, % at 2 µM. actives 0.11% (n = 96,000). AID 697;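 active = activation at 2 µM above a set limit, the mean plus 5 SD, cut at about 37% in these data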
Target sequence (Q9Y2R2 whole entry, looked up): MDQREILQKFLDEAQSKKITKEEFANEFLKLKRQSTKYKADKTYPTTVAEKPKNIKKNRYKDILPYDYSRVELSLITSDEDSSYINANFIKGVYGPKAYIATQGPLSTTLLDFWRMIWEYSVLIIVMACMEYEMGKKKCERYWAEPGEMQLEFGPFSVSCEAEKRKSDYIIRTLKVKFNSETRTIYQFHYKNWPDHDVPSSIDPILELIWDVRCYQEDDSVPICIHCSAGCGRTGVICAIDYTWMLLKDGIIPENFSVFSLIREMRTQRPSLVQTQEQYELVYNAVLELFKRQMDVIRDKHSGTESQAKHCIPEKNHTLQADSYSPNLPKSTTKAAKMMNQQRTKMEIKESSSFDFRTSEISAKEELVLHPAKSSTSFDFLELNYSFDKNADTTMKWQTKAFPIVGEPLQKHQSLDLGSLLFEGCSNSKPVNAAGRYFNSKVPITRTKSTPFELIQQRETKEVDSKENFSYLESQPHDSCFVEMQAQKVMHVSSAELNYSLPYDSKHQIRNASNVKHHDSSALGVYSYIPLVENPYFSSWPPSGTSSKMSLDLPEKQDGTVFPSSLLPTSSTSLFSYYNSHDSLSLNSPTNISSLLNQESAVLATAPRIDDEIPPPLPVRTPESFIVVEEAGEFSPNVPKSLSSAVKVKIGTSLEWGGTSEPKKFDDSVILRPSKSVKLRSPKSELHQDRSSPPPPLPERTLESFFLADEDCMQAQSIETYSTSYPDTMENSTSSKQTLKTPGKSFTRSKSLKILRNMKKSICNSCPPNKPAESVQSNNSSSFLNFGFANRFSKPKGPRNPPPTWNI
Measles CPE = protection of cells from measles virus; Measles virus-infected cells, CPE protection, absorbance; protection (pct of control), % at 4 µM; actives 1.5% (n = 140,000); AID 841; in the data active = protection mostly above about 24%, no sharp cut-off; inactive = mostly below about 26%
LYP inh 2 = LYP (human) phosphatase inhibition. recombinant LYP catalytic domain, DiFMUP fluorescence. inhibition, % at 2 µM. actives 0.21% (n = 96,000). AID 640;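 active = inhibition at 2 µM at or above a set limit, the screen mean plus 3 SD, cut at about 24% in these data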
Hits are given with their value; – = inactive; · = no result given. An excerpt weighted towards active compounds, which were near 1.7% of everything screened.

SMILES	PTPN22 act	Measles CPE	LYP inh 2
O=c1[nH]c2sc3c(c2c2nncn12)CCCC3	–	–	–
COc1ccccc1NC(=O)Cc1noc(CSc2nnc(N)s2)n1	–	–	–
CCOC(=O)N1CCC(NC(=O)CN2C(=O)CSc3ncccc32)CC1	·	29.7	·
CCC(CC)C(=O)Nc1cccc(/C(C)=N/NC(=O)c2ccccc2Cl)c1	–	–	–
CCOC(=O)c1c(-c2cccc([N+](=O)[O-])c2)csc1NC(=O)CCCOc1ccccc1	·	–	·
N#Cc1cn(-c2ccccc2)nc1-c1ccc2c(c1)OCCO2	–	–	–
CC(C)NC(=O)c1c2c(nc3ccccc13)CCCC2	–	–	–
c1ccc(-c2nnnn2CCOCCn2nnnc2-c2ccccc2)cc1	–	–	–
Cc1ccc(S(=O)(=O)NCCc2nnc3ccc(SCC(=O)Nc4nc5ccccc5s4)nn23)cc1	·	29.7	·
N=c1ncn(CC(O)CN2CCOCC2)c2nc(N3CCOCC3)[nH]c12 (stereo not given)	–	–	–
Cc1ncc(CO)c2cc(C(N)=O)c(=Nc3ccccc3)oc12	–	48.1	–
COC(=O)CN(c1ccc(F)cc1)S(=O)(=O)c1ccc2c(c1)OCCO2	–	–	–
COc1ccc(C(=O)n2nnc3ccccc32)cc1OC	·	–	·
O=C(N/N=C/c1ccccn1)c1ccco1	–	–	–
CC(=O)SCCC(=O)N1C(C)CCCC1C(=O)O (stereo not given)	–	–	–
COC(=O)c1ccc(NC(=O)CSc2ccccc2)cc1	·	–	·
COCCn1c(SCC(=O)N2CCc3ccccc3C2)nc2ccccc2c1=O	·	32.4	·
CCC(=O)NC(Nc1ncc(C)s1)(C(=O)OC)C(F)(F)F (stereo not given)	–	–	–
Cc1c(C(=O)Nc2ccccc2)oc2c1C(=O)CC(C)(C)C2	–	–	–
COc1c2c(nc3ccccc13)OC(C(C)(O)COC(C)=O)C2 (stereo not given)	–	32	–
COc1ccc(/C=N/N2CCN(c3ccccc3OC)CC2)cc1OC	–	–	–
Cc1ccc(C(=O)NCC(=O)OCC(=O)c2ccc3c(c2)OCCO3)cc1C	–	–	–
O=C1N(CN2C(=O)C3(OCCO3)c3ccccc32)c2ccccc2C12OCCO2	–	–	–
Cc1csc(NC(=O)C2CCCN(S(=O)(=O)c3ccc4c(c3)oc(=O)n4C)C2)n1 (stereo not given)	–	–	–
COc1cc2c(cc1NC(=O)CSCC(=O)O)oc1ccccc12	·	–	·
SMILES	PTPN22 act	Measles CPE	LYP inh 2
Cc1nc2c3ccccc3[nH]c(=O)n2n1	–	68	–
O=C(NCCc1c[nH]c2ccccc12)C(F)(F)F	–	45	–
COCCn1c(SCC(=O)N2CCC(C)CC2)nc2ccccc2c1=O	·	–	·
O=C1CC(=O)C(n2cncn2)C(c2ccc(Cl)cc2Cl)C1 (stereo not given)	·	22	·
Cc1oc(-c2ccccc2F)nc1CS(=O)(=O)CC(=O)N1CCCCCC1	–	–	–
Cc1ccc(-n2nc(C)c(/C=N/NC(=O)c3cccnc3)c2Cl)cc1	·	–	·
Cc1c(NC(=O)COc2ncnc3c(Cl)cc(Cl)cc23)c(=O)n(-c2ccccc2)n1C	·	–	·
CCOC(=O)CSc1nc2cc(C(=O)N3CCC(C(N)=O)CC3)ccc2c(=O)n1-c1ccccc1	–	–	–
N/C(=N\OC(=O)CCCN1C(=O)c2ccccc2C1=O)c1ccc(Br)cc1	–	·	–
COc1ccccc1Nc1nc(N)nc(CSc2ncccn2)n1	–	–	–
CSc1nnc(-c2ccc(Cl)cc2Cl)o1	–	89	–
Cc1ccc2nc(-c3ccc(NC(=O)c4ccco4)cc3)[nH]c2c1	–	–	–
O=S(=O)(NCCCc1ccccc1)c1ccccc1	–	34.6	–
CCc1cccc(C)c1NC(=O)c1ccoc1C	–	44	–
CCOC(=O)N1CCN(Cc2nc(-c3ccc(OC)cc3)no2)CC1	–	·	–
Cn1c(CO)cnc1SCc1ccc([N+](=O)[O-])cc1	·	–	·
COC(=O)c1sc2ccccc2c1NC(=O)c1ccc(S(=O)(=O)N2CCCCC2C)cc1 (stereo not given)	·	–	·
Cc1ccc(N=c2oc3cc(O)ccc3cc2C(N)=O)cc1	–	–	–
Cn1c(=O)c2c(nc(SCCN3CCOCC3)n2Cc2ccccc2)n(C)c1=O	–	–	–
CCCCNC(=O)C1C2C=CC3(CN(Cc4ccc(C)cc4)C(=O)C13)O2 (stereo not given)	–	–	–
CCOc1ccc(C(=S)NC2CCCCC2)cc1	–	–	–
COc1ccc(-c2n[nH]c(=S)n2/N=C/C=C\c2ccccc2OC)cc1	·	–	·
CNc1ccc(Br)cc(C(=O)/C=C/c2ccc3c(c2)OCO3)c1=O	–	54	–
OC1CCN(c2ncnc3nc[nH]c23)CC1	·	–	·
Cc1ccc(C(=O)Nc2nc3ccccc3n3nnnc23)cc1	–	20.6	–
SMILES	PTPN22 act	Measles CPE	LYP inh 2
O=C(O)CP(=O)(O)O	·	–	·
Cc1cc(C)n(Cc2nc3ccccc3n2C)n1	–	–	–
CCOC(=O)C(Oc1ccc2c(-c3ccccc3)cc(=O)oc2c1C)c1ccccc1 (stereo not given)	·	–	·
Cc1ccc(NC(=O)C(Nc2ccccc2)c2ccccc2)cc1 (stereo not given)	·	–	·
N#CC(C#N)=C1CCc2ccccc2N1	–	59	–
CCn1c(CNc2ccc(Cl)cc2)nnc1SCc1ccccc1	–	46	–
Cc1cccc(C2CC(c3ccccc3)Nc3ncnn32)c1 (stereo not given)	–	–	–
O=C(c1ccco1)N1CCN(S(=O)(=O)c2ccc3c(c2)CCN3C(=O)C2CC2)CC1	–	–	–
O=C(Nc1ccc(F)cc1)C1CCN(c2nnnn2-c2ccccc2)CC1	–	–	–
COC(=O)c1sccc1NC(=O)CN(C)NS(=O)(=O)c1ccc(F)cc1	–	–	–
COc1ccc(CCNC(=O)c2cc(-c3ccccc3OC)on2)cc1OC	–	45	–
CCOc1ccc(C(=O)N2CCCC2)cc1OC	–	33.5	–
CN(C)S(=O)(=O)c1ccc(S(=O)(=O)N2CCN(CCC#N)CC2)cc1	·	–	·
OCCc1ccc(-c2ccc(Cl)cc2)o1	–	36.7	–
CCC1(c2ccc(F)cc2)NC(=O)N(CC(=O)c2ccc[nH]2)C1=O (stereo not given)	–	30.1	–
C=CCn1c(SCC(=O)N2CCN(C(=O)c3ccco3)CC2)nc2sc(CC)cc2c1=O	–	–	–
Cc1cc(C(=O)Nc2ccc(N3CCOCC3)cc2)c2ccccc2n1	–	–	–
C[C@@H](C(=O)Nc1ccc2ccccc2c1)[C@H]1C[C@]1(C)[C@H](NC(=O)OCc1ccccc1)c1ccccc1	·	37.8	·
CCCCOC(=O)CSC(=S)N(C)Cc1cccs1	·	–	·
O=C(CSc1nc(-c2ccccc2)cs1)N1CCN(C(=O)c2ccco2)CC1	·	–	·
COc1cc(/C=N/OCC(=O)NC2CCCCC2)ccc1OCc1ccccc1	·	86	·
CCOC(=O)Cc1c(C)nc2cc(C)nn2c1C	–	–	–
CCS(=O)(=O)N1Cc2ccccc2CC1C(=O)N1CCN(c2ccccc2)CC1 (stereo not given)	–	61.8	–
Cc1cccc(Cn2c(NCC(C)O)nc3c2c(=O)n(C)c(=O)n3C)c1 (stereo not given)	–	–	–
C=C1C(=O)[C@@]23[C@H](O)C[C@@H]4C(C)(C)CC[C@H](O)[C@]4(C)[C@@H]2C[C@H](O)[C@@H]1[C@H]3O	·	–	·

From PubChem
